Assay outcomes from PubChem BioAssay.
HEK cytotox – Cytotoxic Profiling in HEK 293 Cell Line of Diverse Libraries Using Quantitative High-Throughput Screening; HEK 293 viability, ATP luminescence (CellTiter-Glo), 48-72 h; Potency, µM (highest dose often 115 µM), most hits filed as inhibitors; hit rate 6.6% among 94,000; note: nearly all actives have a fitted effect of over 60% in size
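Pintool-delivered compounds were incubated with HEK 293 cells (250 cells/well) at 37 degree Celsius for 48 or 72 hr. ATP-dependent luminescence (CellTiter-Glo) then reported remaining viable cells.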
GPT2 inh – Primary qHTS assay for inhibitors of Glutamate pyruvate transaminase 2 (GPT2) | AID 1671188, 2021 | Alanine aminotransferase 2 (Homo sapiens), Q8TD30 | hit rate 0.25% among 100,000 | Recombinant GPT2, coupled pyruvate oxidase/HRP Amplex Red fluorescence | Potency, µM (top dose mostly 57.7 µM), hits mostly inhibitors; note: nearly all actives have a fitted effect of over 60% in size
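Fluorescence of coupled pyruvate oxidase/HRP/Amplex Red system (50uM Amplex, 30 min, dark) reports pyruvate formed by GPT2. Enzyme reaction: 10ng/uL GPT2, 2mM L-alanine, 250uM a-KG, 30 min room temperature, pH 7.5; 50uM AOA control.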
hNpr1 antagonist – Natriuretic polypeptide receptor (hNpr1) antagonism - Primary qHTS; Atrial natriuretic peptide receptor 1 (Homo sapiens), P16066; HEK293 hNpr1 GloSensor cGMP, ANP-stimulated luminescence; Potency, µM (titrated, usually from 46.3 µM), hits mostly inhibitors; hit rate 1.6% among 76,000; AID 1347048, 2019; calls by dose curve; note: nearly all actives have a fitted effect of over 60% in size
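Compound pre-incubated 30 min at room temperature on GloSensor-loaded HEK293 cells stably carrying hNpr1 and the pGS-40F cGMP biosensor. Stimulation uses hNppA at 0.1 nM final; luminescence is taken at baseline and 20 min post-agonist.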
NIH3T3 tox – Cytotoxic Profiling in NIH 3T3 Cell Line of Diverse Libraries Using Quantitative High-Throughput Screening; AID 1345082, 2018; Potency, µM (highest dose often 96.7 µM), usual class: inhibitors; hit rate 4.3% among 94,000; NIH 3T3 viability, CellTiter-Glo ATP luminescence, 48-72 h; note: nearly all actives have a fitted effect of over 55% in size
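Cytotoxicity was measured by CellTiter-Glo ATP luminescence after 48 or 72 h compound exposure at 37 °C. Mouse NIH 3T3 fibroblasts were seeded at 400 cells/well and dosed by 23 nL pin transfer.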
Luciferase inh – Firefly luciferase inhibition profiling of diverse chemical library using quantitative high-throughput screening | purified P. pyralis luciferase, luminescence, biochemical | Potency, µM (series often up to 115 µM), actives largely listed as inhibitors | hit rate 2.5% among 76,000; note: nearly all actives have a fitted effect of over 65% in size
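Purified 10nM P. pyralis luciferase with 10uM D-luciferin and 10uM ATP in 50mM Tris acetate pH 7.5, 10mM Mg acetate, 0.01% Tween-20, 0.05% BSA. qHTS titration; luminescence read by CCD imager.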
Numbers stand for hits; – = inactive; ? = inconclusive; · = no result shown; ! = not confirmed by another sample; [ ] = remark or other dose. Shown are actives, neighbours in structure and some others; about 10% of the full set was active somewhere. Unless noted, calls come from the whole dose curve; as a rule, active = well fitted curve in the direction sought with a large enough effect; inconclusive = small, poorly fitted or top-dose-only effect, or another doubt; inactive = no such curve, though single readings can be large; an effect the other way counts as inactive or inconclusive.

SMILES	HEK cytotox	GPT2 inh	hNpr1 antagonist	NIH3T3 tox	Luciferase inh
Cc1ccccc1CNC(=O)C1c2ccccc2CC(=O)N1C(C)C (centres undefined)	–	–	–	–	–
COC(=O)c1ccc2nc(C[C@@H]3C[C@@H](C(C)C)[C@H](CNC(=O)CN(C)C)C=C3C)[nH]c2c1	35µM	–	–	?	–
O=C(c1cccc(F)c1)N1CC(Oc2cccc(-c3nc(-c4ccccc4)no3)c2)C1	?	–	–	?	?
CCC(=O)Nc1ccc(OCC(=O)N[C@H]2CN(C(C)C)C[C@@H]2OC)cc1	–	–	–	–	–
Cc1ccccc1C(=O)N1CCC2(CC1)C(=O)N(c1cccc(F)c1)C2c1ccccc1 (centres undefined)	25µM	?	·	35µM	·
Cc1ccc2c(n1)N(C)[C@H](CO)CCN(Cc1ccc(F)cc1)C2	–	–	–	–	–
COc1ccc(N2CCN(c3cc(C4CC(N)C4)nc(N)n3)CC2(C)C)cc1 (centres undefined)	22µM	–[11.5 µM]	–	22µM	–
COc1ccc(C(=O)N2CCC3(CC2)OC(=O)N(Cc2ccc(O)cc2)C3(C)c2ccccc2)cn1 (centres undefined)	?	–	–	?	–
COC(=O)C1=C(C)N=C2SC=C(CC(=O)N(C)Cc3ccco3)N2C1c1cccc(Cl)c1 (centres undefined)	25µM	–	?	?	–
CN1C(=O)C2(CCN(Cc3ccccc3)C2)c2ccccc21 (centres undefined)	100µM	–	–	?	–
CC#CCn1cc2c3c(cccc31)[C@H](CC(C)C)N[C@H](C(=O)NC(C)C)C2	50.1µM	–	–	70.8µM	–
Cc1ccc(CNC(=O)N2CC(Oc3cccc(-c4nc(C)no4)c3)C2)cc1	45µM	–	–	?	–
O=C1Nc2ccc(-c3ccccc3)cc2C(=O)N2CCN(C(=O)c3cccnc3)C[C@H]12	–	–	–	–	–
CNC(=O)CCn1ncc2cc(OCc3ccccc3-c3cccnc3OC)ccc21	?	–	–	?	?
CC1CCCN(C(=O)c2cc(-c3ccc(C(F)(F)F)cc3)nc3c2cnn3C)C1 (centres undefined)	45µM	·	·	?	·
O=C1NC2(CCN(Cc3ccccc3C(F)(F)F)CC2)Oc2ccccc21	40µM	–	–	?	–
CC(C)(C)C(=O)N1CCOC[C@H]1c1ncc(-c2ccc(OC(F)(F)F)cc2)[nH]1	?	?	–	?	–
CCc1ccc(CN2CCCC23Cc2ccccc2CNC3=O)cc1 (centres undefined)	89µM	–	·	?	·
CC1(CNc2ccccc2)COc2ccc(C(=O)NCCc3ccccn3)cc2N1 (centres undefined)	100µM	–	–	?	–
O=C(c1ccccc1F)N1CCCC2(C1)C(=NC1CCCC1)NC(=O)N2c1cccnc1 (centres undefined)	–	–	·	–	·
O=C(NCc1cccs1)[C@@H]1CCCN1c1nccc(Nc2ccccc2Cl)n1	?	–	·	?	·
CCc1cccc2c(C(CC(=O)N3CCC(C)CC3)c3cccc(C)c3)c[nH]c12 (centres undefined)	35µM	–	–	?	–
CC(C)C[C@@H](NC(=O)C1=C[C@@H](NC(=O)NC2CCCCC2)[C@@H](O)[C@H](O)C1)C(N)=O	–	?	–	–	–
Cc1nnc(-c2cc(-c3ccc(N4CCOCC4)cc3)ccn2)n1C1CCCCC1	79µM	–	–	?	?
COCC(=O)N1CC[C@H](c2nc3ccc(C(F)(F)F)cc3[nH]2)C1	–	–	–	–	–
SMILES	HEK cytotox	GPT2 inh	hNpr1 antagonist	NIH3T3 tox	Luciferase inh
COc1cccc(-c2ccc(CN3C4CCC3CN(C(=O)Nc3ccccc3F)C4)cc2)c1	40µM!	–	–	35µM!	?
c1cnc2nc(-c3c[nH]c4ccccc34)[nH]c2c1	?	–	–	?	45µM
O=C(c1cccs1)N1Cc2[nH]cnc2C[C@H]1c1nc(-c2ccc3ccccc3c2)no1	–	–	–	?	28µM
Cc1cc(C)cc(-c2ccc(CN3CCCC3C(=O)NCCc3ccc(F)cc3)cc2)c1 (centres undefined)	45µM	–	·	?	·
COc1cccc(CN2CCCC(N3CCN(c4cccc(C(F)(F)F)c4)CC3)C2)c1O (centres undefined)	31.6µM	–	–	?	–
COc1cccc(-c2cccc(CN3CCCC3C(=O)NC3CC3)c2)c1 (centres undefined)	44.7µM	·	·	?	·
Cn1ncc2c(C(=O)NC3CC3)cc(C(C)(C)C)nc21	–	–	·	?	·
O=C(c1ccc(F)cc1)N1CCn2c(nn(-c3ccc([N+](=O)[O-])cc3)c2=O)C1	–	?	–	–	–
Cc1ccc(OC(=O)N2CCC(COc3ccc4c(cnn4CCC(=O)O)c3)CC2)cc1	?	–	–	–	–
O=C1NC(=NC2CCCCC2)C2(CCCN(CC3CC3)C2)N1c1cccnc1 (centres undefined)	–	–	·	?	·
COc1ccc(-c2cnc3n[nH]c(-c4ccc(F)cc4C)c3n2)cn1	50µM	–	–	50µM	–
O=C(NC1CCN(c2cc(-c3ccc(Cl)cc3)[nH]n2)CC1)c1ccc2[nH]ccc2c1	40µM	–	–	35µM	–
COc1ccc(C(=O)N2C[C@@H]3C[C@H](C2)c2c(NS(=O)(=O)c4ccccc4)ccc(=O)n2C3)cc1	–	–	–	–	–
COc1cc(F)ccc1-c1cnc2n[nH]c(-c3sccc3C)c2n1	45µM	–	–	?	–
CN1C(=O)CCC2(CNC(=O)Cc3ccccc3)CCC=C12 (centres undefined)	–	?	–	–	–
COCc1nc2nccc(-c3ccc4c(c3)OCCCO4)n2n1	–	–	–	–	–
CCN1C(=O)CCN(Cc2cn(C)c3ccc(OC)cc23)CC12CCOCC2	?	–	–	32µM	–
Cc1ccc(OCCC2CCN(C(=O)c3cc(CN4CCOCC4)on3)C2)cc1 (centres undefined)	79µM	–	?	–	–
COc1cc(OC)cc(C(=O)N2CCC(c3n[nH]c(=O)n3Cc3ccc(F)cc3)CC2)c1	–	–	–	18µM	–
CC(C(=O)N1CC(Oc2ccc(-c3noc(-c4ccncc4)n3)cc2)C1)c1ccccc1 (centres undefined)	?	–	·	25.1µM	·
COc1ccc(OC)c(NC(=O)c2cc(-c3ccc[nH]3)n[nH]2)c1	40µM	–	–	45µM	?
